Data reported in PubChem BioAssay.
A number with no mark means an inactive call.

Experiment: resazurin metabolic signal in A549 cells – cell-based, resazurin fluorescence, 24 h, PK04 Diversity Set, profiling panel (AID 1171); further: test concentration not given here
Settings: A549 viability, higher = more signal, called active from +8 up or from −8 down

SMILES	z-score
COc1ccc(C#Cc2ccc3c(c2)[C@]2(C(=O)N3)[C@H](c3ccccc3OCCO)N3[C@H](c4ccccc4)[C@H](c4ccccc4)OC(=O)[C@H]3[C@@H]2C(=O)Nc2nc3ccccc3s2)cc1	-2.07
COCCCNC(=O)[C@@]1(C)c2ccccc2C(=O)N(C(C)C)[C@H]1c1ccc(CO)cc1	0.601
COc1cc2c(cc1OC)CN(C(=O)[C@@H]1[C@H]3C(=O)O[C@H](c4ccccc4)[C@H](c4ccccc4)N3[C@H](c3ccc(O)cc3)[C@@]13C(=O)Nc1ccccc13)CC2	1.6
COc1cccc(-c2cccc(=O)o2)c1	0.563
COCCOC(=O)N1C(=O)[C@@]2(c3ccccc31)[C@H](c1ccc(O)cc1)N1[C@H](c3ccccc3)[C@H](c3ccccc3)OC(=O)[C@H]1[C@@H]2C(=O)Nc1nc2ccccc2s1	0.185
O=C1O[C@@H](c2ccccc2)[C@@H](c2ccccc2)N2[C@@H](c3ccccc3OCCO)[C@]3(C(=O)Nc4ccccc43)[C@@H](C(=O)Nc3nc4ccccc4s3)[C@H]12	-1.52
CCCC[C@H]1OB(O)C[C@H]2C1=C(COC)Cn1c(=O)n(-c3ccccc3)c(=O)n12	0.921
C=C(COC)C(=O)CC[C@@H](OC(C)=O)c1ccc(CO)o1	0.188
O=C1C[C@@](C(=O)NCC(F)(F)F)(c2ccc([N+](=O)[O-])cc2)[C@@H](c2ccc(CO)cc2I)N1C1CCCCC1	0.324
COCCOC(=O)N1C(=O)[C@@]2(c3cc(C#CCC(C(=O)OC)C(=O)OC)ccc31)[C@H](C(=O)Nc1nc3ccccc3s1)[C@H]1C(=O)O[C@H](c3ccccc3)[C@H](c3ccccc3)N1[C@@H]2c1ccccc1OCCO	-0.454
CN1C(=O)C2C=CC(C(O)C3CC=CCC3)N(N(c3ccccc3)c3ccccc3)C2C1=O (stereo unspecified)	-0.501
N#Cc1ccc(NN2C(C(O)C(c3ccccc3)c3ccccc3)C=CC3C(=O)N(c4ccccc4)C(=O)C32)cc1 (stereo unspecified)	-0.386
O=C1N[C@@H](Cc2ccccc2)C(=O)N2[C@@H]1C[C@@H](C(=O)O)[C@H]2c1cccc(OCCO)c1	2.99
COC(=O)[C@@]1(Cc2ccc(F)cc2)[C@H]2c3cc(C(=O)N(C)C)n(Cc4cc(F)c(F)c(F)c4)c3C[C@H]2CN1C(=O)c1ccccc1	-2.68
COc1ccc([Si](C)(C)[C@H]2[C@H](CC(=O)N3Cc4ccccc4C[C@H]3CO)O[C@@]3(C(=O)N(Cc4cccc(N5CCC5=O)c4)c4ccccc43)[C@@H]2C)cc1	-0.919
CC1CC/C=C\[C@H]2OC34C=CCN(C(C)(C)C)C(=O)[C@H]3N(CCO)C(=O)[C@@H]4C2C(=O)O1 (stereo partly specified)	0.283
CC(C)=CCN[C@H](CO)c1ccccc1	-0.278
CC(C)C[C@@H]1NC(=O)[C@@H]2C[C@H](C(=O)NCc3ccc(F)cc3)[C@H](c3cccc(OCCO)c3)N2C1=O	0.234

SMILES	z-score
COC(=O)[C@@]1(Cc2ccc(F)cc2)[C@H]2c3cc(C(=O)N4CCCC4)n(Cc4ccc(S(C)(=O)=O)cc4)c3C[C@H]2CN1C(=O)c1ccccc1	0.039
Cc1ccc(S[C@]2(C(=O)NCCCN(C)C)CC(=O)N(Cc3cc(C(F)(F)F)cc(C(F)(F)F)c3)[C@@H]2c2ccc(CO)cc2I)cc1	-0.335
O=C1C[C@@](C(=O)NCCN2CCOCC2)(c2ccc([N+](=O)[O-])cc2)[C@@H](c2ccc(CO)cc2I)N1CC12CC3CC(CC(C3)C1)C2	-4.83
CCCC=C(CCC)[C@@H](NC(=O)c1cccs1)c1ccc(C(F)(F)F)cc1	1.73
CCOC(=O)C[C@H]1[C@H](OC(=O)c2ccc(C(=O)c3ccccc3)cc2)[C@@H](NC(=O)c2ccccc2)c2cc(OCCCO)ccc2N1C(=O)c1ccc2ccccc2n1	-0.142
COC(=O)[C@@]1(CCC(=O)OC(C)(C)C)N=C(c2ccc(OCCCO)cc2)O[C@H]1c1ccccc1N=[N+]=[N-]	-2.08
CCOC(=O)C[C@H]1[C@H](OC(=O)c2cc3ccccc3oc2=O)[C@@H](NC(=O)c2ccccc2)c2cc(OCCCO)ccc2N1C(=O)c1ccc2ccccc2n1	-0.886
C=CCNC(=O)[C@@H]1[C@H]2C(=O)O[C@H](c3ccccc3)[C@H](c3ccccc3)N2[C@H](c2ccc(O)cc2)[C@@]12C(=O)N(C(=O)OCCOC)c1ccc(C#CCNC(N)=O)cc12	-0.645
C=CCNC(=O)[C@H]1[C@@H]2C(=O)O[C@@H](c3ccccc3)[C@@H](c3ccccc3)N2[C@@H](c2ccccc2OCCO)[C@]12C(=O)Nc1ccc(C#CCC(C(=O)OC)C(=O)OC)cc12	0.545
CCOC(=O)C1=CC[C@@H](c2ccccc2)N(S(=O)(=O)c2ccc(C)cc2)[C@H]1c1ccccc1C	2.32
O=C1O[C@H](c2ccccc2)[C@H](c2ccccc2)N2[C@H]1[C@@H](C(=O)N1CCCCCCC1)[C@]1(C(=O)Nc3ccc(C#CCCO)cc31)[C@H]2c1ccccc1OCCO	0.458
C=C(C(=O)CC[C@@H](OC(=O)c1cccnc1)c1ccccc1OCCO)C(C)C	-0.414
O=C1C2C=CC(C(O)Cc3ccccc3)N(n3cnnc3)C2C(=O)N1Cc1ccccc1 (stereo unspecified)	-1.29
O=C1[C@@]23C=C(Br)[C@H](C[C@@H]2CCOC3)[C@@]12CO2	-0.309
COC(=O)[C@@]1(Cc2ccc(OC)cc2)[C@H]2c3cc(C(=O)N(C)C)n(C)c3C[C@H]2CN1C(=O)c1ccccc1	-0.482
COCCOC(=O)N1C(=O)[C@@]2(c3cc(C#CCNC(N)=O)ccc31)[C@H](C(=O)N1CCN(c3ncccn3)CC1)[C@H]1C(=O)O[C@H](c3ccccc3)[C@H](c3ccccc3)N1[C@@H]2c1ccc(OCCO)cc1	-0.465
COCCCNC(=O)[C@@H]1c2ccccc2C(=O)N(Cc2ccccc2Cl)[C@H]1c1ccc(CO)cc1	-0.028
C=CC[C@]1(C(=O)NCCCOC)N=C(c2ccc(OCCCO)cc2)O[C@H]1c1ccccc1CN=[N+]=[N-]	-0.0227
